# Experimental data: the supplement of paper PMC8728848
# The full list was thinned out, with the strongest signals kept by preference.
# Experiments:
# Assay in all cases: glycan array binding signal (z-score within array); higher = stronger binding
# Details in all cases: glycan notation: IUPAC condensed, linker removed
# Fuc(a1-2)Gal(b1-4)Glc6S = biological target: Fuc(a1-2)Gal(b1-4)Glc6S
# In short: (§1)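 The binding signal is a Z-score computed within each array. Data were drawn from 3228 arrays in the Consortium for Functional Glycomics database, restricted to those with a known protein sequence. Scores were averaged over arrays of the same protein sequence at different concentrations or buffers, and over linkers, and negative values can be taken as non-binding.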
# [1] = biological target: Fuc(a1-2)Gal(b1-4)GlcNAc(b1-3)Gal(b1-4)GlcNAc
# In short: as §1
# [2] = biological target: Fuc(a1-2)Gal(b1-4)GlcNAc(b1-3)Gal(b1-4)GlcNAc(b1-2)Man(a1-3)[Fuc(a1-2)Gal(b1-4)GlcNAc(b1-3)Gal(b1-4)GlcNAc(b1-2)Man(a1-6)]Man(b1-4)GlcNAc(b1-4)GlcNAc
# In short: as §1
# [3] = biological target: Fuc(a1-2)Gal(b1-4)GlcNAc(b1-3)Gal(b1-4)GlcNAc(b1-3)Gal(b1-4)GlcNAc
# In short: as §1
# [4] = biological target: Fuc(a1-2)Gal(b1-4)GlcNAc(b1-3)GalNAc
# In short: as §1
# [5] = biological target: Fuc(a1-2)Gal(b1-4)GlcNAc(b1-6)GalNAc
# In short: as §1
# [6] = biological target: Fuc(a1-2)Gal(b1-4)[Fuc(a1-3)]GlcNAc(b1-2)Man(a1-3)[Fuc(a1-2)Gal(b1-4)[Fuc(a1-3)]GlcNAc(b1-2)Man(a1-6)]Man(b1-4)GlcNAc(b1-4)[Fuc(a1-6)]GlcNAc
# In short: as §1
# [7] = biological target: Fuc(a1-2)Gal(b1-4)[Fuc(a1-3)]GlcNAc(b1-2)[Fuc(a1-2)Gal(b1-4)[Fuc(a1-3)]GlcNAc(b1-4)]Man(a1-3)[Fuc(a1-2)Gal(b1-4)[Fuc(a1-3)]GlcNAc(b1-2)Man(a1-6)]Man(b1-4)GlcNAc(b1-4)GlcNAc
# In short: as §1
# [8] = biological target: Fuc(a1-2)Gal(b1-4)[Fuc(a1-3)]GlcNAc(b1-3)Gal(b1-4)[Fuc(a1-3)]GlcNAc
# In short: as §1
# [9] = biological target: Fuc(a1-2)Gal(b1-4)[Fuc(a1-3)]GlcNAc(b1-3)Gal(b1-4)[Fuc(a1-3)]GlcNAc(b1-3)Gal(b1-4)[Fuc(a1-3)]GlcNAc
# In short: as §1
# [10] = biological target: Fuc(a1-2)[Gal(a1-3)]Gal(b1-3)GalNAc(b1-3)Gal(a1-4)Gal(b1-4)Glc
# In short: as §1
# [11] = biological target: Fuc(a1-2)[Gal(a1-3)]Gal(b1-3)GlcNAc(b1-2)Man(a1-3)[Fuc(a1-2)[Gal(a1-3)]Gal(b1-3)GlcNAc(b1-2)Man(a1-6)]Man(b1-4)GlcNAc(b1-4)[Fuc(a1-6)]GlcNAc
# In short: as §1
# [12] = biological target: Fuc(a1-2)[Gal(a1-3)]Gal(b1-4)[Fuc(a1-3)]GlcNAc(b1-3)GalNAc
# In short: as §1
# [13] = biological target: Fuc(a1-2)[GalNAc(a1-3)]Gal(b1-4)GlcNAc(b1-3)Gal(b1-4)GlcNAc(b1-3)Gal(b1-4)GlcNAc
# In short: as §1
# [14] = biological target: Fuc(a1-2)[GalNAc(a1-4)]Gal(b1-4)GlcNAc
# In short: as §1
# [15] = biological target: Fuc(a1-3)[Gal(b1-4)]GlcNAc(b1-3)Gal(b1-4)[Fuc(a1-3)]GlcNAc(b1-3)Gal(b1-4)[Fuc(a1-3)]GlcNAc
# In short: as §1
# Gal(b1-3)GalNAc = biological target: Gal(b1-3)GalNAc
# In short: as §1
# [16] = biological target: Gal(b1-3)GlcNAc(a1-3)Gal(b1-4)GlcNAc
# In short: as §1
# [17] = biological target: Gal(b1-3)GlcNAc(b1-3)Gal(b1-4)[Fuc(a1-3)]GlcNAc
# In short: as §1
# [18] = biological target: Gal(b1-3)GlcNAc(b1-3)GalNAc
# In short: as §1
# [19] = biological target: Gal(b1-3)GlcNAc(b1-6)[Gal(b1-3)]GalNAc
# In short: as §1
# [20] = biological target: Gal(b1-3)[Fuc(a1-4)]GlcNAc(b1-3)Gal(b1-3)[Fuc(a1-4)]GlcNAc
# In short: as §1
# [21] = biological target: Gal(b1-3)[Fuc(a1-4)]GlcNAc(b1-3)Gal(b1-4)[Fuc(a1-3)]GlcNAc
# In short: as §1
# [22] = biological target: Gal(b1-3)[Neu5Ac(a2-6)]GalNAc
# In short: as §1
# [23] = biological target: Gal(b1-4)GalNAc(b1-3)[Fuc(a1-2)]Gal(b1-4)GlcNAc
# In short: as §1
# Gal(b1-4)Glc = biological target: Gal(b1-4)Glc
# In short: as §1
# Gal(b1-4)GlcNAc(b1-2)Man = biological target: Gal(b1-4)GlcNAc(b1-2)Man
# In short: as §1
# [24] = biological target: Gal(b1-4)GlcNAc(b1-3)Gal(b1-4)GlcNAc(b1-3)[Gal(b1-4)GlcNAc(b1-3)Gal(b1-4)GlcNAc(b1-6)]GalNAc
# In short: as §1
# [25] = biological target: Gal(b1-4)GlcNAc(b1-3)Gal(b1-4)[Fuc(a1-3)]GlcNAc(b1-3)Gal(b1-4)[Fuc(a1-3)]GlcNAc
# In short: as §1
# Gal4S(b1-4)GlcNAc = biological target: Gal4S(b1-4)GlcNAc
# In short: as §1
# Gal6S(b1-4)GlcNAc = biological target: Gal6S(b1-4)GlcNAc
# In short: as §1
# GalNAc(b1-3)Gal = biological target: GalNAc(b1-3)Gal
# In short: as §1
# GalNAc3S(b1-4)GlcNAc3S = biological target: GalNAc3S(b1-4)GlcNAc3S
# In short: as §1
# [26] = biological target: GlcNAc(a1-4)Gal(b1-4)GlcNAc(b1-3)Gal(b1-4)Glc
# In short: as §1
# [27] = biological target: GlcNAc(b1-3)Gal(b1-4)GlcNAc(b1-3)Gal(b1-4)GlcNAc
# In short: as §1
# [28] = biological target: GlcNAc(b1-3)Gal(b1-4)GlcNAc(b1-3)Gal(b1-4)GlcNAc(b1-3)Gal(b1-4)GlcNAc(b1-2)Man(a1-3)[GlcNAc(b1-3)Gal(b1-4)GlcNAc(b1-3)Gal(b1-4)GlcNAc(b1-3)Gal(b1-4)GlcNAc(b1-2)Man(a1-6)]Man(b1-4)GlcNAc(b1-4)GlcNAc
# In short: as §1
# [29] = biological target: GlcNAc(b1-3)Gal(b1-4)GlcNAc(b1-3)Gal(b1-4)GlcNAc(b1-3)Gal(b1-4)GlcNAc(b1-3)Gal(b1-4)GlcNAc(b1-2)Man(a1-3)[GlcNAc(b1-3)Gal(b1-4)GlcNAc(b1-3)Gal(b1-4)GlcNAc(b1-3)Gal(b1-4)GlcNAc(b1-3)Gal(b1-4)GlcNAc(b1-2)Man(a1-6)]Man(b1-4)GlcNAc(b1-4)[Fuc(a1-6)]GlcNAc
# In short: as §1
# [30] = biological target: GlcNAc(b1-3)[GlcNAc(b1-6)]Gal(b1-4)GlcNAc
# In short: as §1
# GlcNAc(b1-4)GlcNAc = biological target: GlcNAc(b1-4)GlcNAc
# In short: as §1
# [31] = biological target: GlcNAc(b1-4)GlcNAc(b1-4)GlcNAc
# In short: as §1
# GlcNAc(b1-6)GalNAc = biological target: GlcNAc(b1-6)GalNAc
# In short: as §1
# Kdn(a2-3)Gal(b1-3)GlcNAc = biological target: Kdn(a2-3)Gal(b1-3)GlcNAc
# In short: as §1
# [32] = biological target: Man(a1-2)Man(a1-3)[Man(a1-2)Man(a1-6)]Man(a1-6)[Man(a1-2)Man(a1-2)Man(a1-3)]Man
# In short: as §1
# [33] = biological target: Man(a1-3)[Man(a1-6)]Man(a1-6)[Man(a1-2)Man(a1-3)]Man(b1-4)GlcNAc(b1-4)GlcNAc
# In short: as §1
# [34] = biological target: Neu5Ac(a2-3)Gal(b1-3)[Fuc(a1-4)]GlcNAc
# In short: as §1
# [35] = biological target: Neu5Ac(a2-3)Gal(b1-4)GlcNAc(b1-3)Gal(b1-3)GlcNAc
# In short: as §1
# [36] = biological target: Neu5Ac(a2-3)Gal(b1-4)GlcNAc(b1-3)GalNAc
# In short: as §1
# [37] = biological target: Neu5Ac(a2-3)Gal(b1-4)GlcNAc(b1-6)[Gal(b1-3)]GalNAc
# In short: as §1
# [38] = biological target: Neu5Ac9Ac(a2-6)Gal(b1-4)GlcNAc
# In short: as §1
# [39] = biological target: Neu5Gc(a2-3)Gal(b1-3)[Fuc(a1-4)]GlcNAc
# In short: as §1
# Neu5Gc(a2-6)GalNAc = biological target: Neu5Gc(a2-6)GalNAc
# In short: as §1
# [40] = biological target: Neu5Gc(a2-8)Neu5Gc(a2-6)Gal(b1-4)GlcNAc
# In short: as §1
binder,measurement,setting,value
LecB PA7 (Pseudomonas aeruginosa) (protein) MATQGVFTLPANTRFGVTAFANSSATQTVKVLVNNETAATFTGQSTNNAVIGSQVLNSGGGGKVQIQVSVNGRSSDLVSAQVILANELNVALVGSEDSTDNDYNDAVVVINWPLG,glycan array binding signal (z-score),Fuc(a1-2)Gal(b1-4)Glc6S,1.89
same,glycan array binding signal (z-score),[1],3.5
same,glycan array binding signal (z-score),[2],10.1
same,glycan array binding signal (z-score),[3],3.71
same,glycan array binding signal (z-score),[4],0.923
same,glycan array binding signal (z-score),[5],0.819
same,glycan array binding signal (z-score),[6],5.18
same,glycan array binding signal (z-score),[7],-0.08
same,glycan array binding signal (z-score),[8],4.93
same,glycan array binding signal (z-score),[9],4.08
same,glycan array binding signal (z-score),[10],-0.43
same,glycan array binding signal (z-score),[11],0.145
same,glycan array binding signal (z-score),[12],0.197
same,glycan array binding signal (z-score),[13],-0.381
same,glycan array binding signal (z-score),[14],1.57
same,glycan array binding signal (z-score),[15],3.54
same,glycan array binding signal (z-score),Gal(b1-3)GalNAc,-0.403
same,glycan array binding signal (z-score),[16],-0.51
same,glycan array binding signal (z-score),[17],1.8
same,glycan array binding signal (z-score),[18],-0.499
same,glycan array binding signal (z-score),[19],-0.412
same,glycan array binding signal (z-score),[20],3.31
same,glycan array binding signal (z-score),[21],3.44
same,glycan array binding signal (z-score),[22],-0.511
same,glycan array binding signal (z-score),[23],-0.478
same,glycan array binding signal (z-score),Gal(b1-4)Glc,-0.502
same,glycan array binding signal (z-score),Gal(b1-4)GlcNAc(b1-2)Man,-0.495
same,glycan array binding signal (z-score),[24],-0.495
same,glycan array binding signal (z-score),[25],2.05
same,glycan array binding signal (z-score),Gal4S(b1-4)GlcNAc,-0.478
same,glycan array binding signal (z-score),Gal6S(b1-4)GlcNAc,-0.501
same,glycan array binding signal (z-score),GalNAc(b1-3)Gal,-0.493
same,glycan array binding signal (z-score),GalNAc3S(b1-4)GlcNAc3S,-0.517
same,glycan array binding signal (z-score),[26],-0.505
same,glycan array binding signal (z-score),[27],-0.503
same,glycan array binding signal (z-score),[28],-0.467
same,glycan array binding signal (z-score),[29],0.402
same,glycan array binding signal (z-score),[30],-0.516
same,glycan array binding signal (z-score),GlcNAc(b1-4)GlcNAc,-0.486
same,glycan array binding signal (z-score),[31],-0.497
same,glycan array binding signal (z-score),GlcNAc(b1-6)GalNAc,-0.504
same,glycan array binding signal (z-score),Kdn(a2-3)Gal(b1-3)GlcNAc,-0.511
same,glycan array binding signal (z-score),[32],3.2
same,glycan array binding signal (z-score),[33],2.3
same,glycan array binding signal (z-score),[34],3.31
same,glycan array binding signal (z-score),[35],-0.505
same,glycan array binding signal (z-score),[36],-0.466
same,glycan array binding signal (z-score),[37],-0.087
same,glycan array binding signal (z-score),[38],-0.502
same,glycan array binding signal (z-score),[39],2.03
same,glycan array binding signal (z-score),Neu5Gc(a2-6)GalNAc,-0.508
same,glycan array binding signal (z-score),[40],-0.507
